This is a sample that favours compounds with a hit; in the whole collection about 19% have one here.
Shiga inhibitor = blocks Shiga toxin action in Vero cells | inhibition, % at 38.7 µM | hit rate 9.2% among 290,000 | Vero cells, Shiga toxin protein synthesis inhibition reporter; in the data active = inhibition mostly above about 28%, no sharp cut-off; inactive = mostly below about 43%; note: 0% is about no effect
SARS PLP yeast = inhibitors of SARS-CoV papain-like protease in yeast. Potency, µM (top dose mostly 32.9 µM), for inactives: at the top dose activity, positive = growth rescue, hits mostly activators. hit rate 0.19% among 330,000. S. cerevisiae expressing SARS-CoV PLpro, growth rescue. AID 485353; calls by dose curve; note: potency is the fitted concentration of half-maximal effect; 0% is about no effect; nearly all actives have a fitted effect of over 55% in size
Pf growth 48h = P. falciparum growth inhibition at 48 hours (one generation); P. falciparum luciferase growth in erythrocytes, 48 h; hit rate 5.9% among 310,000; AID 504832; Potency, µM (top dose mostly 28.7 µM), without a hit: at the top dose activity change, negative = inhibition, most hits filed as inhibitors; note: potency is the fitted concentration of half-maximal effect; % is set by controls: 0 for no effect and ±100 for the full control effect
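A one-generation exposure of luciferase-tagged malaria parasites in RPMI 1640/Albumax erythrocyte culture, 37 C and 5% CO2. Inhibition is inferred from decreased luminescence after adding detection reagent.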
Pf growth 96h = inhibits malaria parasite growth, 96 h; AID 504834; P. falciparum luciferase reporter growth, 96 h; hit rate 6.9% among 320,000; Potency, µM (top dose mostly 28.7 µM), without a hit: top-dose activity change, negative = inhibition, actives largely listed as inhibitors; note: potency is the fitted concentration of half-maximal effect; % is set by controls: 0 for no effect and ±100 for the full control effect
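96 h incubation, 37 C, 5% CO2, of luciferase-reporter P. falciparum-infected RBCs (2% hematocrit, 0.05% parasitemia final) with test compounds; endpoint luminescence.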
CHX counter = counter-screen hit for Shiga toxin inhibitors, cycloheximide. cell reporter, cycloheximide protein synthesis inhibition counterscreen. max response, %. hit rate 12% among 300,000; in the data active = max response mostly above about 13%, no sharp cut-off; inactive = mostly below about 14%; note: read at 38.3 µM for the half of the compounds with a filed dose; 0% is about no effect
AMA1 RON2 block = disrupts binding of P. falciparum AMA1 to RON2; AlphaScreen AMA1-biotinylated RON2 peptide binding; Potency, µM (titrated, usually from 58.2 µM), without a hit: at the top dose activity change, negative = inhibition, actives largely listed as inhibitors; hit rate 0.2% among 360,000; AID 720542;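 note: potency is the fitted concentration of half-maximal effect; 0% = vehicle wells and -100% = peptide control; nearly all actives have a fitted effect of over 45% in size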
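AMA1 (3D7) with his tag at 25 nM final met compounds first, then biotinylated RON2 peptide at 25 nM; detection used donor plus acceptor beads, 10 µg/mL apiece, read by AlphaScreen after 30 min at room temperature.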
* hit, by the source's call; i = inactive; ? = inconclusive; / = no result given; + = active, no number; [ ] = remark or other dose. Unless noted, calls come from the whole dose curve; as a rule, active = well fitted curve in the direction sought with a large enough effect; inconclusive = small, poorly fitted or top-dose-only effect, or another doubt; inactive = no such curve, though single readings can be large; an effect the other way counts as inactive or inconclusive.

SMILES | Shiga inhibitor | SARS PLP yeast | Pf growth 48h | Pf growth 96h | CHX counter | AMA1 RON2 block
Nc1ccc(Cl)c(NC(=O)c2cccs2)c1 | + | 0% | 45% | ? | 16* | -5%
Cc1ccc(C)c(N2N=C(C(=O)N(CC(C)C)c3c(N)n(Cc4ccccc4)c(=O)[nH]c3=O)CCC2=O)c1 | -13 | 1% | 13µM* | 7.4µM* | 1 | 2%
Nc1nc(NC(=O)Cc2ccccc2)nn1-c1ccccc1 | 27 | -2% | 16% | 32% | -4 | -6%
C=Cn1cc[n+](CC(=O)c2ccc(Cl)c(Cl)c2)c1 | / | 2% | ? | -18% | -2 | -6%
CCc1ccc(N2CC(C(=O)Nc3nc4ccc(S(C)(=O)=O)cc4s3)CC2=O)cc1 (stereo not drawn) | 67* | -2% | 17% | ? | 17* | -1%
CCOC(=O)c1c(NC(=O)CSc2nc3nc(C)cc(C)n3n2)sc(CC)c1C | -5 | ? | 21% | 5% | -3 | 1%
O=C(CCC(=O)c1ccc(F)cc1)NC1CCCN(Cc2ccccc2F)C1 (stereo not drawn) | / | 0% | 1% | 13µM* | -1 | 0%
Cc1ccc(OCC(=O)Nc2cc(S(=O)(=O)N3CCOCC3)ccc2N2CCCC2)cc1 | / | 0% | ? | ? | / | -23%
O=C(Cn1ncc2c([nH]c3ccccc32)c1=O)NCC1CCN(Cc2ccccc2F)CC1 | 0 | ? | 1% | 9.3µM* | -2 | -6%
O=C(c1ccc2[nH]ccc2c1)N1CCCC(Nc2ccccc2)C1 (stereo not drawn) | 13 | / | 18% | 3% | -6 | -3%
CC1=CC(=O)Nc2cncnc2N1 | / | / | / | / | / | 16%
COc1cc(OC)cc(-c2c(-c3cccs3)c3cc(-c4ccn[nH]4)ccc3n2C)c1 | / | 1% | 4.7µM* | ? | / | -13%
Cc1ccc2nc3sc(C(=O)N4CCOCC4)c(N)c3cc2c1 | 54* | -2% | 177% | -28% | 30* | 10%
CCCCc1cc(=O)oc2cc(OCC(=O)Nc3ccccn3)ccc12 | 98* | -6% | 81% | 45% | 40* | -4%
CCCn1cnc2cc(NC(=O)c3cccs3)ccc21 | 51 | 1% | 290% | 30% | 29* | 2%
COc1ccc(C(=O)Cc2ccc(F)cc2)c(OC)c1 | 80* | 17% | 105% | ? | 64* | 14%
CC(C)(C)c1ccc(CC(=O)N2CCC2(C)C(=O)NS(=O)(=O)c2ccccc2)cc1 (stereo not drawn) | / | / | / | / | / | 9%
COc1cccc(NC(=S)N/N=C2/CCCCc3ccccc32)c1 | 55* | -36% | ? | ? | 42* | 37%
Cc1cc(-c2ccc(C(C)C)c(S(=O)(=O)Nc3cc(C)on3)c2)on1 | 2 | 5% | 17% | 13µM* | -1 | 0%
Cc1ccc(N=C2NC(=O)/C(=C/c3cccs3)S2)cc1C | 11 | -8% | -7% | ? | 7 | 0%
CCOC(=O)C(NC(=O)Cc1ccccc1)(Nc1cc(C)on1)C(F)(F)F (stereo not drawn) | 4 | 1% | -3% | -24% | -1 | ?
Cc1cc(C(=O)C(C)Cl)c(C)n1Cc1ccco1 (stereo not drawn) | -7 | -1% | -14% | 3% | 8 | -4%
O=S(=O)(c1cccc2nsnc12)N1CCCCC1 | 8 | 4% | 11% | 8.3µM* | -1 | 0%
CN1CCN(C(=O)/C(=C/c2ccccc2)c2ccccc2)CC1 | -20 | 5% | -1% | / | 2 | -13%
O=C(c1cc(-n2cnnc2)ccc1Cl)N1CCN(c2nc(-c3ccccc3)cs2)CC1 | 3 | -1% | 3% | 0% | -1 | -13%
SMILES | Shiga inhibitor | SARS PLP yeast | Pf growth 48h | Pf growth 96h | CHX counter | AMA1 RON2 block
Cn1cc(C2CC(c3ccccc3)=NN2C(=O)c2ccccc2)c2ccccc21 (stereo not drawn) | 41 | 10% | 8.3µM* | 8.3µM* | 22* | -7%
OC1CCCCC1Sc1nc2ccccc2s1 (stereo not drawn) | 104* | -1% | 115% | ? | 42* | 12%
COc1ccc(NC(=O)CSCC(=O)Nc2ccc(S(=O)(=O)N3CCOCC3)cc2)cc1 | / | 2% | ? | -6% | / | 25%
CCCCOc1ccccc1NC(=O)CSc1nnnn1C(C)(C)C | -16 | -4% | 13% | 7% | -3 | 5%
Cc1n[nH]c(C)c1S(=O)(=O)N1CCCC(C(=O)N2CCN(c3ccc(Cl)cc3)CC2)C1 (stereo not drawn) | -14 | 5% | 6.6µM* | 1% | -7 | -5%
NC(=O)c1cc(S(=O)(=O)N2CCOCC2)ccc1N1CCCC1 | -11 | -4% | 33% | 16% | -2 | -1%
COCC(=O)O[C@]1(CCN(C)CCCc2nc3ccccc3[nH]2)CCc2cc(F)ccc2[C@@H]1C(C)C | -11 | -1% | 1.5µM* | 2.4µM* | -5 | -16%
COC(=O)c1cccc(-n2sc3ccccc3c2=O)c1 | / | -8% | ? | 14% | / | 22%
O=C(Nc1ccc(F)cc1)c1ccc2snnc2c1 | 52* | -5% | 81% | 23% | 29* | -14%
O=S(=O)(O)c1c(NS(=O)(=O)c2ccccc2)ccc2ccccc12 | 11 | / | / | / | 4 | /
Cn1[nH]c(C(F)(F)F)c(C=NCc2ccc(Cl)cc2)c1=O | -11 | 2% | -22% | 30% | 1 | 18%
Cc1cccc(/C=N\N=C\c2cccc(C)c2)c1 | / | 7% | ? | 7.4µM* | 53* | 4%
Oc1cc2c(cc1O)[C@H]1c3ccc(O)c(O)c3OC[C@@]1(O)C2 | / | -2% | 3.7µM* | 6.6µM* | / | 32µM*
O=C(O)CCn1c2ccccc2c2nc3ccccc3nc21 | 58* | / | 111% | -5% | 19* | -7%
COc1cccc(NC(=O)c2ccc3snnc3c2)c1 | 81* | -27% | 77% | -62% | 37* | 4%
COc1ccc(C(=O)Cc2cc(OC)c(OC)cc2[N+](=O)[O-])c(OC)c1 | -8 | 3% | ? | ? | 11 | -1%

Screens from PubChem BioAssay.
